Results filed as inconclusive are left out. Entries that show only a call come without a potency. Calls of active or inactive are those of the source. Calls come from the whole dose curve; as a rule, active = well fitted cell-killing curve with a large enough effect; inconclusive = small, poorly fitted or top-dose-only effect; inactive = flat fitted curve, though single readings scatter.
Potency is the fitted concentration of half-maximal effect.

This assay is described as follows: qHTS of pediatric cancer cell lines to identify multiple opportunities for drug repurposing: Primary screen for TC32 cells (AID 1347089). Note: nearly all actives have a fitted effect of over 60% in size. The conditions noted are these: TC32 Ewing sarcoma viability, CellTiter-Glo luminescence, 48 h; series mostly up to 45.8 µM. The text has this:
Drug repurposing or repositioning has been offered as a strategy for drug development in oncology programs. This approach has special potential for childhood cancers and other rare or orphan diseases, where the expected return on new drug development has been a disincentive to pharmaceuticals.
In this project we exploit the poly-pharmacology of drugs to discover new indications via phenotypic screening of a panel of 19 well-characterized cell lines derived from solid tumors seen in children and adolescents. The goal is to identify approved drugs with previously unrecognized anticancer properties that has the potential to reveal new mechanisms and biological processes involved in carcinogenesis or drug resistance. We employed a titration-based paradigm (quantitative high-throughput screening or qHTS), where all compounds were tested at multiple concentrations for their effect on cell viability. Concentration-response curves (CRCs) were derived directly from the primary screen, and both potency and efficacy values were used to identify compounds with robust bioactivity profiles. We screened the NIH Chemical Genomics Center (NCGC) Pharmaceutical Collection (NPC) and Mechanism Interrogation Plate (MIPE) small molecule collections of approved and investigational compounds against these cell lines; and measured metabolically active cells after 48 hours of compound treatment as a proxy for cell viability.
Assay Submitter: Nathalia J. Martinez, National Center for Advancing Translational Sciences, National Institutes of Health, Rockville, MD, USA; email: natalia.martinez@nih.gov
[1] Shen, M et al. Quantitative high-throughput phenotypic screening of pediatric cancer cell lines identifies multiple opportunities for drug repurposing. Oncotarget 2017 Dec 19;9(4):4758-4772. PMID 29435139.
The cells were obtained from University of North Carolina (UNC), Pediatric Preclinical Testing Program (PPT), and Coriell Institute (CI).
qHTS cell viability assay:
Cells were assayed in growth media at a density of 500-1,000 cells/well. Five microliters of cells were dispensed into 1,536-well, white, solid-bottom, TC-treated plates (Greiner Bio One) using a multidrop dispenser and incubated at 37 degrees C, 5% CO2, under a humidified atmosphere for 5 hours. Twenty-three nanoliters of compounds and controls (neutral control DMSO or positive control bortezomib at final concentration of 2.3 uM) were subsequently transferred by Kalypsys pintool. For primary screens, the MIPE collection was tested at 11-point dilutions (final concentrations range from 0.78 nM to 46 µM) and the NPC collection at 8-point dilutions (final concentrations range from 0.59 nM to 46 µM). Compounds tested in follow-up screens were assayed at 11-point dilutions. Cells were incubated for 48 hours, followed by addition of 3 uL of CellTiter-Glo (Promega). After a 15min incubation at room temperature, samples were analyzed for luminescence intensity using a ViewLux High-throughput CCD imager equipped with clear filters.
`NC(=O)COCCN1CCN(C(c2ccccc2)c2ccc(Cl)cc2)CC1` (stereo not given): the Potency result is “inactive”.

For the compound `Oc1cccc2[nH]ccc12`, the Potency result was “inactive”.

Regarding `CCOC(=O)O[C@]1(C(=O)OCCl)CC[C@H]2[C@@H]3CCC4=CC(=O)C=C[C@]4(C)[C@H]3[C@@H](O)C[C@@]21C`, the Potency result was “inactive”.

In the case of `Nc1nc2ccccc2n1Cc1ccc(F)cc1`, the Potency entry is “inactive”.

As to `CCCCOC(=O)CCCCCCCCC(=O)OCCCC`, the Potency entry is “inactive”.

As to `CN1N=C(C(N)=O)CCC1=O`, the Potency entry is “inactive”.

Consider `O=C1Nc2cc(Cl)ccc2Oc2ccccc21`, for which the Potency entry was “inactive”.

Regarding `CC(C)(C)C(=O)OCOC(=O)C1N2C(=O)CC2S(=O)(=O)C1(C)C` (stereo not given), the Potency result was “inactive”.

With `O=C(O)Cn1c(=O)n(Cc2ccc(Br)cc2F)c(=O)c2ccc(Cl)cc21`, the Potency result is “inactive”.

`C1N2CN3CN1CN(C2)C3`: the Potency entry was “inactive”.

Consider `Fc1ccc(C(c2ccc(F)cc2)N2CCNCC2)cc1`, for which the Potency result was “inactive”.

Consider `Cc1ccc(/C=N/n2c(-c3ccccc3)csc2=S)cc1`, for which the Potency result was “inactive”.

With `O=C(O)c1ccccc1Nc1cc(Cl)ccc1C(=O)O`, the Potency entry is “inactive”.

With `O=C(NN1CCCC1)NS(=O)(=O)c1ccc(Cl)cc1`, the Potency entry is “inactive”.

`CC(C)(C)c1nnc(NS(=O)(=O)c2ccccc2)s1`: the Potency entry is “inactive”.

With `CCCc1c2oc(C(=O)O)cc(=O)c2cc2c(=O)cc(C(=O)O)n(CC)c12`, the Potency result is “inactive”.

`Nc1ncnc2nc[nH]c12`: the Potency result was “inactive”.

As to `COC(=O)c1cc(S(N)(=O)=O)ccc1OC`, the Potency result was “inactive”.

For the compound `CN1CCC(Nc2ncc3ncnc(Nc4ccc(F)c(Cl)c4)c3n2)CC1`, the Potency result is “inactive”.

Consider `CC(=O)O[C@@H]1C(=O)O[C@@H]2[C@H]1OC(=O)[C@@H]2OC(C)=O`, for which the Potency entry was “inactive”.

With `CCCC(=O)OCOC(=O)C1=C(C)NC(C)=C(C(=O)OC)C1c1cccc(Cl)c1Cl` (stereo not given), the Potency entry is “inactive”.

Take `O=C(O)[C@H](O)[C@@H](O)[C@H](O[C@@H]1O[C@H](CO)[C@H](O)[C@H](O)[C@H]1O)[C@H](O)CO`: the Potency entry was “inactive”.

In the case of `C[C@H]1C[C@H](O)c2ccsc2S1(=O)=O`, the Potency result is “inactive”.

As to `C=CC[N+]1([C@H]2C[C@H]3[C@@H]4CC[C@H]5C[C@H](OC(C)=O)[C@@H](N6CCCCC6)C[C@]5(C)[C@H]4CC[C@]3(C)[C@H]2OC(=O)CC)CCCCC1`, the Potency result was “inactive”.

As for `CCOC(=O)C(=O)CCc1ccccc1`, the Potency result was “inactive”.

On to `CCOc1ccccc1OCC1CNCCO1` (stereo not given), for which the Potency entry was “inactive”.

Turning to `CC(COc1ccccc1)NN` (stereo not given), the Potency entry was “inactive”.

Consider `Cc1ccc(C(=O)C(=O)O)cc1C`, for which the Potency result is “inactive”.

In the case of `CN(C)CCOC1=Cc2ccccc2Sc2ccc(Cl)cc21`, the Potency result was “inactive”.

For the compound `CCOC(=O)N1CCC(Nc2ccc(Cl)cc2N)CC1`, the Potency entry was “inactive”.

For `Cc1ccc(C(C)OC(=O)C2(C)CCC(C(=O)O)C2(C)C)cc1` (stereo not given), the Potency result is “inactive”.

Take `O=C1NC2CCCCN2C12CCN(CCCN1c3ccccc3CCc3ccc(Cl)cc31)CC2` (stereo not given): the Potency entry is “inactive”.

In the case of `CCC1=C[C@@H]2CN(C1)Cc1c([nH]c3ccccc13)[C@@](C(=O)OC)(c1cc3c(cc1OC)N(C)[C@H]1[C@@](O)(C(=O)OC)[C@H](OC(C)=O)[C@]4(CC)C=CCN5CC[C@]31[C@@H]54)C2`, the Potency is 26.4 nM (active).

For `CC1CCCCN1CCCOC(=O)c1ccc(OC2CCCCC2)cc1` (stereo not given), the Potency entry was “inactive”.

Consider `CCC(C(=O)OCCN1CCOC(c2ccccc2)C1C)c1ccccc1` (stereo not given), for which the Potency result was “inactive”.

Regarding `CC1(C)OC(=O)Nc2ccc(Br)cc21`, the Potency result was “inactive”.

As for `CCOC(=O)C(O)c1ccccc1` (stereo not given), the Potency result was “inactive”.

For the compound `CCCCCCCCCCCCCCCCCCN(C)C`, the Potency entry is “inactive”.

On to `CCOC(=O)C(=O)c1csc(NC=O)n1`, for which the Potency entry was “inactive”.

Consider `Cc1onc(-c2ccccc2)c1C(=O)Cl`, for which the Potency entry was “inactive”.

Source of the values: PubChem BioAssay (NCATS).
